# Experimental data as given in the supplement of paper PMC10849652.
# About 7,900 targets were measured; listed, in parts, are those with a hit and a random draw of the rest. About 0.6% of all pairs of compound and target were hits.
# Compound: O=C1NC(=O)C(c2cnc3ccccn23)=C1c1cn2c3c(cc(F)cc13)CN(C(=O)N1CCCCC1)CC2
# Assay: log2 fold change, soluble protein after heating vs DMSO (PISA); higher = thermal stabilisation; K562 cells, 10 uM, 30 min; active = over 0.2 and 3.5 SD of the protein, either way, in both replicates (recomputed)
# How it was run: (§1)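 K562 cells at 2×10^6 cells/mL were exposed to 10 μM compound for 30 min, then aliquots were heated for 3 min across 48°C-58°C, pooled, and extracted in PBS containing 0.5% NP-40 at 4°C. The supernatant after 21,000xg for 90 min was taken as soluble protein and measured by TMTpro 16plex LC-MS/MS with channel sums equalised. Thermal stability is reported relative to control samples, with values from duplicates. Fold changes are given on a log2 scale.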
# Sequence of UniProt Q8IY18 (Q8IY18 whole entry, looked up): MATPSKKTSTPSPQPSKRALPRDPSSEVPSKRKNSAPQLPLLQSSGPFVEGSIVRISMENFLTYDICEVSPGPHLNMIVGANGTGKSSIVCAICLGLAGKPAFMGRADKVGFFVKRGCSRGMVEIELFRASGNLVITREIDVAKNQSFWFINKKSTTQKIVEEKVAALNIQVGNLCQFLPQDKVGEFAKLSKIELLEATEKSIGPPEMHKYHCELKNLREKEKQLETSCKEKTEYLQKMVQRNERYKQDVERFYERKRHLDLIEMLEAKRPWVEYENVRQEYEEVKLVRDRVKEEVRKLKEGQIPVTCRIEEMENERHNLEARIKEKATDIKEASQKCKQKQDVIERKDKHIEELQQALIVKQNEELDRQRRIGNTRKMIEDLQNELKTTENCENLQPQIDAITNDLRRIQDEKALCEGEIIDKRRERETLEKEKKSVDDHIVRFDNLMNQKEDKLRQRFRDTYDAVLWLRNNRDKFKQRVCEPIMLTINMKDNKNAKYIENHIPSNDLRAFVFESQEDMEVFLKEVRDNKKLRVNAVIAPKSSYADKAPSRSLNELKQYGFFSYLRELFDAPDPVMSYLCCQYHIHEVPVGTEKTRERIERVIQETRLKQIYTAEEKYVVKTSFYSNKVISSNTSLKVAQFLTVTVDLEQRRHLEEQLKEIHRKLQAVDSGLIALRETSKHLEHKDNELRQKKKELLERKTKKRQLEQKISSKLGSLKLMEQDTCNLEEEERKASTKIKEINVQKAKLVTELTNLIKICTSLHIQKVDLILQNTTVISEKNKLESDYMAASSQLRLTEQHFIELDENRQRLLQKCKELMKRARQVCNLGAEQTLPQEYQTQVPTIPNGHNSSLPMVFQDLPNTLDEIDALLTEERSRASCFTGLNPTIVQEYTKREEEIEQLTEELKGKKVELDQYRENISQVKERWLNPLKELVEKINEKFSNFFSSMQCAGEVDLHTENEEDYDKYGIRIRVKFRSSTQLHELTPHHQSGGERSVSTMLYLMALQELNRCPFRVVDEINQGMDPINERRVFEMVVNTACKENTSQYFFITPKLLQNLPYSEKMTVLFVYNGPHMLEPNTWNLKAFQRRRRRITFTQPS
# Sequence of UniProt Q8IWA5 (Q8IWA5 whole entry, looked up): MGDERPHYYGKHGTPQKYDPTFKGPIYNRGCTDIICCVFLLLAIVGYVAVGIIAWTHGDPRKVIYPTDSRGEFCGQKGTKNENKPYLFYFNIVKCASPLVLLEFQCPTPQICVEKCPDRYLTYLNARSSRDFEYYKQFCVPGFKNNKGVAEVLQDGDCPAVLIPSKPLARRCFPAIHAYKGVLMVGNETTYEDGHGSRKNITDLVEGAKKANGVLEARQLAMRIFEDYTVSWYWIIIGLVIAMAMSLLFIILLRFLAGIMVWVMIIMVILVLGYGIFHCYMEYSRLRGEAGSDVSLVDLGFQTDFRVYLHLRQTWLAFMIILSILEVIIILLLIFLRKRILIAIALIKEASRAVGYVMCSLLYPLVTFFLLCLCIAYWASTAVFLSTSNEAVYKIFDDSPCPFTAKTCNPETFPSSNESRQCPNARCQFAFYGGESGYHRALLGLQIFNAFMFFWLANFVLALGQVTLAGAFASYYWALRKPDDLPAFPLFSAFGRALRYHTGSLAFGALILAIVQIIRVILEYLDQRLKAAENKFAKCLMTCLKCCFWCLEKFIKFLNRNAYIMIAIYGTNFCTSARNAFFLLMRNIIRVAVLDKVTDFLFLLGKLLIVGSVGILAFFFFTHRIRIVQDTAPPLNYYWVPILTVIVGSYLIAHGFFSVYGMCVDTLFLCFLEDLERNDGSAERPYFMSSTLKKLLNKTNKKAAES
# Sequence of UniProt P08047 (P08047 whole entry, looked up): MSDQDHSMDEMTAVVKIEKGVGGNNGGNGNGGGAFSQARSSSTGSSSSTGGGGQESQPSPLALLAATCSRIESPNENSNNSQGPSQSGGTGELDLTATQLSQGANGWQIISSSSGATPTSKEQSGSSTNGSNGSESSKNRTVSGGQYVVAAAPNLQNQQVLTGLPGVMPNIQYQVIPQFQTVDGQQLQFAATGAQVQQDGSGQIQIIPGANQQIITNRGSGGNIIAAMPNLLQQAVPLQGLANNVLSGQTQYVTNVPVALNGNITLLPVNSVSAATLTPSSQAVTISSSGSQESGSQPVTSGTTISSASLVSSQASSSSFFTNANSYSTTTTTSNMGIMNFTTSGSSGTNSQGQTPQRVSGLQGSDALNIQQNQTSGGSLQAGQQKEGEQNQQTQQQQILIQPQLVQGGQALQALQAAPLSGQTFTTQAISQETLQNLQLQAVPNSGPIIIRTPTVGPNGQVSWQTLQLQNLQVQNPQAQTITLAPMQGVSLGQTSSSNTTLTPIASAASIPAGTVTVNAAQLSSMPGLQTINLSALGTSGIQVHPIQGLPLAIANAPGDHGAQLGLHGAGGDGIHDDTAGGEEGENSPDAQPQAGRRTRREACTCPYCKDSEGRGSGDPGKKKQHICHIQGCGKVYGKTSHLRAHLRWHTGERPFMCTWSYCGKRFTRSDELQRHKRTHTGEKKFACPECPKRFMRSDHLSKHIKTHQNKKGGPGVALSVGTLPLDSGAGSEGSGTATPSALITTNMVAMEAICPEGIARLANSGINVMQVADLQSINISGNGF
# Sequence of UniProt Q15796 (Q15796 whole entry, looked up): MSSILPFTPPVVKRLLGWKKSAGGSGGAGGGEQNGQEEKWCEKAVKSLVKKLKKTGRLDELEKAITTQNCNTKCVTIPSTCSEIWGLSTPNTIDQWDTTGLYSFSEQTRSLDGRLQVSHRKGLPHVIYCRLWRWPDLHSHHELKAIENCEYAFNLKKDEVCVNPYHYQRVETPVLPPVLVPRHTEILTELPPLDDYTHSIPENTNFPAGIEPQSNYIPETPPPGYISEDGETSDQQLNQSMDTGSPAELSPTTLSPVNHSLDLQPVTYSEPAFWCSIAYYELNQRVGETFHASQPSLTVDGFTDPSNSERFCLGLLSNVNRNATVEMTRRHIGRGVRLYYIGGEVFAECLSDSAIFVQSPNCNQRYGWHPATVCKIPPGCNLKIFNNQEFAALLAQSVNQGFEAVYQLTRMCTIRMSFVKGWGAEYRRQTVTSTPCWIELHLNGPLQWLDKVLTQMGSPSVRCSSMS
# Sequence of UniProt O60271 (O60271 whole entry, looked up): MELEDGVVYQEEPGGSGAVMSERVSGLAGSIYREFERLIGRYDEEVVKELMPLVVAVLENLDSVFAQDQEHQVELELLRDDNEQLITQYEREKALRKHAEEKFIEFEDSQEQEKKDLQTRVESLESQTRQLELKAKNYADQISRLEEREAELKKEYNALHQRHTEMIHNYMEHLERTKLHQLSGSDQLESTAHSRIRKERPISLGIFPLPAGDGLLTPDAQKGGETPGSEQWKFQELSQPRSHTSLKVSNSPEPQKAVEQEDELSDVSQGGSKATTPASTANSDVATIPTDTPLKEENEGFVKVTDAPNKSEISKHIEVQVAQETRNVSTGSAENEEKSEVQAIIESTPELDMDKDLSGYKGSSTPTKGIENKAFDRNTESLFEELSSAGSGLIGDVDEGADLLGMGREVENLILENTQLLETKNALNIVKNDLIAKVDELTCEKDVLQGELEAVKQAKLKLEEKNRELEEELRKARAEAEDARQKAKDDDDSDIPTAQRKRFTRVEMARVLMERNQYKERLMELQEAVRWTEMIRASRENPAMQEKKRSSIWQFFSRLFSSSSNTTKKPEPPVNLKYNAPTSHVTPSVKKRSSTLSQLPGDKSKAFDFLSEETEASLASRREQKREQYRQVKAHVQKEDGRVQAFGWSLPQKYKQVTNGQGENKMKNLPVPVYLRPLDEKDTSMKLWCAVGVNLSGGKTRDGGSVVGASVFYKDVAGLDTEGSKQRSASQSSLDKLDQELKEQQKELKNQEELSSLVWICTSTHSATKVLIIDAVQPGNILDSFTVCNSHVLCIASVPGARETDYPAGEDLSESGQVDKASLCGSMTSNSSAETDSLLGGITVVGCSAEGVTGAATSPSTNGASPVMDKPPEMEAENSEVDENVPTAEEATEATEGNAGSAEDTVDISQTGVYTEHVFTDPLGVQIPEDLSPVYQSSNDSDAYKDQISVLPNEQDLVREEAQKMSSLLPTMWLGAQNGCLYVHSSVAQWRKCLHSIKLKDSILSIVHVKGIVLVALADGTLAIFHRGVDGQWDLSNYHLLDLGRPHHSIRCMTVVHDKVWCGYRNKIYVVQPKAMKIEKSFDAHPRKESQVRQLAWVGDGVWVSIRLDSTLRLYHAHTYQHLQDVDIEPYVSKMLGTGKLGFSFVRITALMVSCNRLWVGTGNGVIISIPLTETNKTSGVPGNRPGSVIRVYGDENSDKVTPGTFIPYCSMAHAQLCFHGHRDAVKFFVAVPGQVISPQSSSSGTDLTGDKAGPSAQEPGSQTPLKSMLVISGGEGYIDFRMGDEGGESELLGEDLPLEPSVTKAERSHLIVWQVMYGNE
# Sequence of UniProt Q9NVC3 (Q9NVC3 whole entry, looked up): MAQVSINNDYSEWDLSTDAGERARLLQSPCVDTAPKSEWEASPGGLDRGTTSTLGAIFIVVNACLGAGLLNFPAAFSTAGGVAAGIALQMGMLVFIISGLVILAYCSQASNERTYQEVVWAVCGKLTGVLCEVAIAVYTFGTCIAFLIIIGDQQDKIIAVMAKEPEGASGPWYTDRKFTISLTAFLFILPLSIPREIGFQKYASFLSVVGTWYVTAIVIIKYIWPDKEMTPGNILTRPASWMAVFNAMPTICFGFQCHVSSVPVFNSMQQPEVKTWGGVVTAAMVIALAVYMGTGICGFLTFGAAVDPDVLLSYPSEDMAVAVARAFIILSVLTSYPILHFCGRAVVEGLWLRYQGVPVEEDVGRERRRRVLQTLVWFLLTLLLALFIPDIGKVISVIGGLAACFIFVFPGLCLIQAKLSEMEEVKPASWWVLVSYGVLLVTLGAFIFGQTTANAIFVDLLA
# Sequence of UniProt Q9BYN0 (Q9BYN0 whole entry, looked up): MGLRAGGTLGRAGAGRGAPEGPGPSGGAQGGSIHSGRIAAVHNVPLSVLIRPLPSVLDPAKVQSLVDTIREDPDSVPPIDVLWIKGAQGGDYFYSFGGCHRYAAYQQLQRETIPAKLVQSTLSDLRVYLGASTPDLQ
row,Target,log2 fold change
1,SPAG9 (UniProt O60271),-0.014 (inactive)
2,SRFBP1 (UniProt Q8NEF9),0.122 (inactive)
3,SMC5 (UniProt Q8IY18),-0.1 (inactive)
4,SLC38A7 (UniProt Q9NVC3),-0.107 (inactive)
5,SLC30A10 (UniProt Q6XR72),-0.005 (inactive)
6,TK1 (UniProt K7ERV3),-0.116 (inactive)
7,SMCHD1 (UniProt A6NHR9),0.206 (inactive)
8,SLC44A2 isoform 2 (UniProt Q8IWA5),-0.075 (inactive)
9,SYNE1 (UniProt Q8NF91),-0.244 (inactive)
10,TBC1D20 isoform 3 (UniProt Q96BZ9),-0.007 (inactive)
11,STK11IP (UniProt Q8N1F8),0.095 (inactive)
12,SMAD2 (UniProt Q15796),0.009 (inactive)
13,STXBP2 isoform 3 (UniProt Q15833),0.141 (inactive)
14,SPIRE1 (UniProt Q08AE8),0.224 (inactive)
15,TGFBR1 isoform 2 (UniProt P36897),-0.052 (inactive)
16,STK38L (UniProt Q9Y2H1),-0.078 (inactive)

row,Target,log2 fold change
1,STARD3 (UniProt Q14849),-0.003 (inactive)
2,SRC isoform 2 (UniProt P12931),0.093 (inactive)
3,SRSF6 (UniProt Q13247),0.108 (inactive)
4,TEX30 (UniProt Q5JUR7),-0.04 (inactive)
5,TFAM (UniProt Q00059),0.06 (inactive)
6,TM9SF4 (UniProt Q92544),-0.011 (inactive)
7,SLC25A38 (UniProt Q96DW6),-0.022 (inactive)
8,TAOK3 (UniProt Q9H2K8),0.021 (inactive)
9,SRI (UniProt P30626),-0.045 (inactive)
10,SRXN1 (UniProt Q9BYN0),-0.111 (inactive)
11,STX7 (UniProt O15400),-0.006 (inactive)
12,SMARCA4 (UniProt P51532),-0.067 (inactive)
13,TATDN2 (UniProt Q93075),0.067 (inactive)
14,SOAT1 (UniProt P35610),-0.098 (inactive)
15,SP1 (UniProt P08047),0.088 (inactive)

# Compound: c1cc(OCCN2CCCCC2)cc(-c2n[nH]c3ccc(-c4nnc[nH]4)cc23)c1
# Assay: as above
# How it was run: as §1
row,Target,log2 fold change
1,SYNE2 isoform 2 (UniProt Q8WXH0),0.03 (inactive)
2,SPAG9 (UniProt O60271),-0.024 (inactive)
3,SRFBP1 (UniProt Q8NEF9),0.116 (inactive)
4,SMC5 (UniProt Q8IY18),-0.051 (inactive)
5,SLC38A7 (UniProt Q9NVC3),-0.004 (inactive)
6,SLC30A10 (UniProt Q6XR72),-0.432 (active)
7,SMCHD1 (UniProt A6NHR9),-0.176 (inactive)
8,SLC44A2 isoform 2 (UniProt Q8IWA5),-0.289 (inactive)
9,SYNE1 (UniProt Q8NF91),0.006 (inactive)
10,TENT5C (UniProt Q5VWP2),-0.133 (inactive)
11,SRCAP (UniProt Q6ZRS2),0.001 (inactive)
12,TBC1D20 isoform 3 (UniProt Q96BZ9),0.03 (inactive)
13,STK11IP (UniProt Q8N1F8),0.016 (inactive)
14,SMAD2 (UniProt Q15796),-0.018 (inactive)
15,STXBP2 isoform 3 (UniProt Q15833),0.036 (inactive)
16,SPIRE1 (UniProt Q08AE8),0.023 (inactive)
17,TGFBR1 isoform 2 (UniProt P36897),-0.054 (inactive)
18,STK38L (UniProt Q9Y2H1),0.05 (inactive)

row,Target,log2 fold change
1,SRC isoform 2 (UniProt P12931),0.199 (inactive)
2,SRSF6 (UniProt Q13247),-0.299 (inactive)
3,TFAM (UniProt Q00059),-0.115 (inactive)
4,SLC39A11 (UniProt Q8N1S5),-0.122 (inactive)
5,TM9SF4 (UniProt Q92544),-0.057 (inactive)
6,SLC25A38 (UniProt Q96DW6),-0.028 (inactive)
7,SSBP4 (UniProt Q9BWG4),-0.093 (inactive)
8,TAOK3 (UniProt Q9H2K8),-0.203 (inactive)
9,SRI (UniProt P30626),-0.038 (inactive)
10,SNX15 (UniProt Q9NRS6),-0.073 (inactive)
11,SRXN1 (UniProt Q9BYN0),0.09 (inactive)
12,STX7 (UniProt O15400),0.079 (inactive)
13,SMARCA4 (UniProt P51532),-0.115 (inactive)
14,TATDN2 (UniProt Q93075),0.06 (inactive)
15,TACC2 (UniProt O95359),-0.073 (inactive)
16,SOAT1 (UniProt P35610),-0.185 (inactive)
17,SP1 (UniProt P08047),-0.088 (inactive)
